Experimental data published in the supplement of paper PMC12494721.
Counter-ions that a name gives are not always drawn.

Legend:
Conditions in all cases: incubation time: 27 h, anaerobic, 37 °C;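 for the amine columns active = adjusted P below 0.05 in both replicates with a change the same way and a mean fold change under 0.8 or over 1.25; inactive = the rest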
[1] = tested on: Clostridium sporogenes DSM 1664; assay: growth (OD595) fold change vs plate DMSO controls (fold change (ratio)); higher = more growth
Method in brief: (§1)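 Shaken 96-well cultures in mGAM, grown anaerobically for 27 h at 37 °C, were read at 595 nm. OD came from blank-subtracted readings, corrected for background with 20 µM compound solutions in water and scaled by a calibration factor of 5. Growth is the fold change versus the plate's median DMSO control. Values average 2 biological replicates, and any fold change above 1.5 is NA.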

Escherichia coli IAI1 [2] = assay: as above
Method in brief: as §1

[3] = tested on: Klebsiella aerogenes DSM 30053; assay: as above
Method in brief: as §1

[4] = tested on: Ruminococcus gnavus DSM 108212; assay: as above
Method in brief: as §1

[5] = tested on: Klebsiella aerogenes DSM 30053; assay: fold change of Histamine concentration vs plate DMSO controls (fold change (ratio)); higher = more amine produced, active = hit call of the paper (significant change in both replicates, either direction)
Method in brief: (§2)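 Amines were quantified by LC–triple-quadrupole MS in dynamic MRM mode against external calibration curves, with drift correction within each batch. The samples were whole anaerobic mGAM cultures of four gut bacterial strains, grown for 27 h at 37 °C in 80 µL wells and extracted with cold acetonitrile/methanol with 0.1% formic acid, then centrifuged. Values are reported as fold change over DMSO controls on the same plate. The mean of 2 biological replicates is given.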

[6] = tested on: Clostridium sporogenes DSM 1664; assay: fold change of Tryptamine concentration vs plate DMSO controls (fold change (ratio)); higher = more amine produced, active = hit call of the paper (significant change in both replicates, either direction)
Method in brief: as §2

[7] = tested on: Ruminococcus gnavus DSM 108212; assay: as above
Method in brief: as §2

Escherichia coli IAI1 [8] = assay: fold change of Putrescine concentration vs plate DMSO controls (fold change (ratio)); higher = more amine produced, active = hit call of the paper (significant change in both replicates, either direction)
Method in brief: as §2

[9] = tested on: Klebsiella aerogenes DSM 30053; assay: as above
Method in brief: as §2

Escherichia coli IAI1 [10] = assay: fold change of Cadaverine concentration vs plate DMSO controls (fold change (ratio)); higher = more amine produced, active = hit call of the paper (significant change in both replicates, either direction)
Method in brief: as §2

[11] = tested on: Klebsiella aerogenes DSM 30053; assay: as above
Method in brief: as §2

[12] = tested on: Ruminococcus gnavus DSM 108212; assay: fold change of 2-Phenylethylamine concentration vs plate DMSO controls (fold change (ratio)); higher = more amine produced, active = hit call of the paper (significant change in both replicates, either direction)
Method in brief: as §2

| SMILES | growth [1] | growth (Escherichia coli IAI1 [2]) | growth [3] | growth [4] | fold change of Histamine concentration [5] | fold change of Tryptamine concentration [6] | fold change of Tryptamine concentration [7] | fold change of Putrescine concentration (Escherichia coli IAI1 [8]) | fold change of Putrescine concentration [9] | fold change of Cadaverine concentration (Escherichia coli IAI1 [10]) | fold change of Cadaverine concentration [11] | fold change of 2-Phenylethylamine concentration [12] |
| --- | --- | --- | --- | --- | --- | --- | --- | --- | --- | --- | --- | --- |
| Cc1c(N(C)C)c(=O)n(-c2ccccc2)n1C [Amidopyrine] (20 µM) | 0.923 | 1.02 | 0.997 | 1.18 | 0.997 (inactive) | 0.979 (inactive) | 1.16 (inactive) | 0.995 (inactive) | 0.986 (inactive) | 0.985 (inactive) | 1.03 (inactive) | 1.19 (inactive) |
| CC[C@H]1OC(=O)[C@H](C)[C@@H](O[C@H]2C[C@@](C)(OC)[C@@H](O)[C@H](C)O2)[C@H](C)[C@@H](O[C@@H]2O[C@H](C)C[C@H](N(C)C)[C@H]2O)[C@](C)(O)C[C@@H](C)CN(C)[C@H](C)[C@@H](O)[C@]1(C)O [Azithromycin] (20 µM) | 0 | 0.212 | 0.39 | 0.162 | 0.0612 (active) | 0.0425 (active) | 0.0983 (active) | 0.366 (inactive) | 0.425 (active) | 0.633 (active) | 0.99 (inactive) | 0.115 (active) |
| C=CC[N@@+]12CC[C@@]34c5ccccc5N5/C=C6/[C@H]7C[C@H]8[C@@]9(CC[N@@+]8(CC=C)C/C7=C/CO)c7ccccc7N(/C=C(/[C@@H](C[C@@H]31)/C(=C\CO)C2)[C@H]54)[C@@H]69 [Alcuronium chloride] (20 µM) | 1.09 | 0.982 | 1.01 | 1.26 | 1.04 (inactive) | 1.03 (inactive) | 1.05 (inactive) | 1.12 (inactive) | 0.99 (inactive) | 0.915 (inactive) | 1.02 (inactive) | 1.07 (inactive) |
| CC[N+](CC)(CC)CCOc1cccc(OCC[N+](CC)(CC)CC)c1OCC[N+](CC)(CC)CC [Gallamine triethiodide] (20 µM) | 1.09 | 1.02 | 1.05 | 0.905 | 0.862 (inactive) | 1.12 (inactive) | 1.09 (inactive) | 1.06 (inactive) | 0.945 (inactive) | 0.947 (inactive) | 1.04 (inactive) | 1.06 (inactive) |
| Cc1ccc(Cl)c(Nc2ccccc2C(=O)O)c1Cl [Meclofenamic acid sodium salt monohydrate] (20 µM) | 1.01 | 0.972 | 1.16 | 1.12 | 0.916 (inactive) | 0.879 (inactive) | 0.959 (inactive) | 0.999 (inactive) | 0.977 (inactive) | 1.03 (inactive) | 1.03 (inactive) | 0.911 (inactive) |
| Nc1ccc(S(=O)(=O)c2ccc(N)cc2)cc1 [Dapsone] (20 µM) | 1.06 | 1.02 | 0.979 | 1.2 | 0.967 (inactive) | 1.03 (inactive) | 0.982 (inactive) | 1.04 (inactive) | 0.981 (inactive) | 1.02 (inactive) | 1 (inactive) | 1.04 (inactive) |
| COc1cc2ncnc(Nc3ccc(F)c(Cl)c3)c2cc1OCCCN1CCOCC1 [Gefitinib] (20 µM) | 1.1 | 1.04 | 0.991 | 1.18 | 0.983 (inactive) | 1.06 (inactive) | 0.993 (inactive) | 1.14 (inactive) | 0.997 (inactive) | 1.02 (inactive) | 1.02 (inactive) | 1.1 (inactive) |
| CN(C)CCCOc1nn(Cc2ccccc2)c2ccccc12 [Benzydamine hydrochloride] (20 µM) | 1.1 | 0.95 | 0.978 | 1.04 | 1.05 (inactive) | 0.95 (inactive) | 0.986 (inactive) | 0.983 (inactive) | 1.03 (inactive) | 0.967 (inactive) | 1.01 (inactive) | 0.92 (inactive) |
| Cc1cccc(Nc2ccncc2S(=O)(=O)NC(=O)NC(C)C)c1 [Torsemide] (20 µM) | 1.09 | 1.07 | 1 | 1.03 | 1.03 (inactive) | 1.05 (inactive) | 1.12 (inactive) | 1.06 (inactive) | 0.998 (inactive) | 0.976 (inactive) | 0.986 (inactive) | 1.24 (inactive) |
| CN(C)CCOC(c1ccccc1)c1ccccc1.Cn1c(=O)c2[nH]c(Cl)nc2n(C)c1=O [Dimenhydrinate] (20 µM) | 0.99 | 0.985 | 0.954 | 1.06 | 1.05 (inactive) | 1.02 (inactive) | 1.02 (inactive) | 0.995 (inactive) | 1.01 (inactive) | 0.985 (inactive) | 0.985 (inactive) | 1.03 (inactive) |
| CCn1cc(C(=O)O)c(=O)c2cc(F)c(N3CCNCC3)cc21 [Norfloxacin] (20 µM) | 0.0353 | 0.0339 | 0.239 | 0.814 | 0.0898 (active) | 0.0308 (active) | 0.863 (inactive) | 0.612 (active) | 0.792 (active) | 0.161 (active) | 0.963 (inactive) | 0.892 (inactive) |
